Measurements from PubChem BioAssay (NCI).
About 79,000 compounds went through this panel and 15% of them were active in at least one assay; those are over-represented in the sample as a whole. Active and inactive are the calls of the source. Rule as the data show it: active = growth inhibition above about 70%; inactive = the rest.

How the values were obtained:
[1] = NCI Yeast Anticancer Drug Screen. Data for the rad50 strain (AID 155);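 also: 0% = growth of vehicle-only cultures of the same strain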; details: S. cerevisiae rad50 strain growth inhibition; at 50.0 µM; active compounds read high
Summary of the method: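 Growth of the mutant yeast was measured after compound exposure and referenced to vehicle-treated cultures.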

[2] = NCI Yeast Anticancer Drug Screen. Data for the mec2-1 strain (AID 157); details: S. cerevisiae mec2-1 strain, at 50.0 µM, active compounds read high
Summary of the method: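 Compounds were applied to mec2-1 yeast cells. Their growth was then compared with that of vehicle-treated cultures to give growth inhibition.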

[3] = NCI Yeast Anticancer Drug Screen. Data for the sgs1 mgt1 strain (AID 161);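 also: 0% = growth of cultures given vehicle only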; details: S. cerevisiae sgs1 mgt1 strain, at 50.0 µM, active compounds read high
Summary of the method: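 Compounds are added to genetically altered yeast, and growth is compared with cultures given vehicle alone to give percent inhibition.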

[4] = NCI Yeast Anticancer Drug Screen. Data for the cln2 rad14 strain (AID 165);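 also: 0% = growth equal to vehicle treated cultures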; details: S. cerevisiae cln2 rad14 strain, at 50.0 µM, active compounds read high
Summary of the method: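 Strain: cln2 rad14 yeast, altered in cell cycle control and DNA damage repair. Read-out: growth inhibition vs vehicle.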

[5] = NCI Yeast Anticancer Drug Screen. Data for the bub3 strain (AID 167); details: S. cerevisiae bub3 mutant strain, at 50.0 µM, active compounds read high
Summary of the method: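 Whole-cell yeast assay. The mutant strain was incubated with compounds, and growth inhibition was determined by comparison with vehicle-treated cells.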

[6] = NCI Yeast Anticancer Drug Screen. Data for the mlh1 rad18 strain (AID 175); details: S. cerevisiae mlh1 rad18 strain growth inhibition; at 50.0 µM; active compounds read high
Summary of the method: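 A repair-deficient yeast strain is exposed to test compound, and growth is scored relative to vehicle-treated controls.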

Measured: growth inhibition

CCOC(=O)c1ccc(N2C(C#N)c3ccccc3OC2c2ccccc2O)cc1 (centres undefined)
inactive: [1] 5.5% | [2] 2.25% | [3] 15.6% | [4] -19.5% | [5] 1.3% | [6] 21.4%

COc1ccccc1N1C(Cl)C(=O)C1c1c[nH]c2ccccc12 (centres undefined)
inactive: [1] 26.9% | [2] -40.3% | [3] -28.7% | [4] 4.4% | [5] -26.6% | [6] -34.9%

Nc1cc(Cl)c(N(CCO)C2=NCCN2)c(Cl)c1
inactive: [1] 3.8% | [2] -3.25% | [3] 3.05% | [4] -12.2% | [5] 1.3% | [6] -5.75%

O=S(=O)(SC(S(=O)(=O)c1ccccc1)S(=O)(=O)c1ccccc1)c1ccccc1
inactive: [1] 13.2% | [2] 9.35% | [3] 39.4% | [4] 1% | [6] 39.2%
active: [5] 72.6%

CO/C(=N\N=C\c1ccccc1F)c1ccncc1
inactive: [1] -25.9% | [2] -64.8% | [3] -70.8% | [4] 1.7% | [5] -28.6% | [6] -60.6%

NC(Cc1ccccc1)(C(=O)O)C(=O)O
inactive: [1] -12.7% | [2] 1.45% | [3] -11.4% | [4] -31.8% | [5] -22.1% | [6] 15.7%

CC(C)C(=O)NCc1ccccc1Sc1ccccc1CNC(=O)C(C)C
inactive: [1] -13.8% | [2] 6.1% | [3] -18.5% | [4] -10% | [5] 1.4% | [6] -0.7%

O=C1CSC(c2ccccc2F)N1c1ncccn1 (centres undefined)
inactive: [1] -3.2% | [2] -6.8% | [3] 0.75% | [4] -20.8% | [5] 8% | [6] -1.4%

CCC(=O)Nc1nc2c(ncn2C2OC(COC(=O)CC)C(OC(=O)CC)C2OC(=O)CC)c(=O)[nH]1 (centres undefined)
inactive: [1] -11.6% | [2] 5.2% | [3] 18.5% | [4] 6.25% | [5] 6.8% | [6] -7.3%

O=C(O)CN(CC(=O)O)Cc1ccccc1
inactive: [1] -22.3% | [2] 8.7% | [3] 6.8% | [4] -71.4% | [5] 7.9% | [6] 4.2%

COC(=O)C(C)Oc1ccc(O)cc1 (centres undefined)
inactive: [1] 21.7% | [2] -3% | [3] 5% | [4] 7.7% | [5] 19.7% | [6] 10.4%

COC1OC(COC(=O)c2ccc([N+](=O)[O-])cc2)C(O)C1SC#N (centres undefined)
inactive: [1] 43.5% | [2] -2.3% | [3] 41.3% | [4] -10.1% | [5] 13.2% | [6] 42.8%

Nc1c([N+](=O)[O-])cc(F)cc1C(F)(F)F
inactive: [1] -5.5% | [2] -17.6% | [3] 3.6% | [4] -14.9% | [5] 5.4% | [6] 6.7%

CC1=NS(=O)(=O)c2ccccc2N1
inactive: [1] 0.3% | [2] -4.4% | [3] 4.75% | [4] 15.9% | [5] 4.45% | [6] 10.2%

CCOC(=O)c1cc(C)[nH]c1C
inactive: [1] 2.65% | [2] -1.9% | [3] -0.55% | [4] -17.6% | [5] 23.2% | [6] 3.9%

N#CC1CCCCCC1
inactive: [1] 0.8% | [2] -12.4% | [3] 5.7% | [4] 2.6% | [5] 8.15% | [6] 5.85%

CCC1(C)C=Cc2c(cc(OC)c3c(=O)c4ccccc4n(C)c23)O1 (centres undefined)
inactive: [1] -21.8% | [2] -27.4% | [3] -33.8% | [4] -19.6% | [5] 4.05% | [6] -26.4%

Cc1ccc(N=NC(=O)NNc2ccc(C)c([N+](=O)[O-])c2)cc1[N+](=O)[O-]
inactive: [1] 55% | [2] 3.9% | [3] 17.6% | [4] 16.1% | [5] 6.45% | [6] 32.4%

NC(CS)=NCc1ccccc1
inactive: [1] 0.65% | [2] -1.35% | [3] -12.9% | [4] -86.6% | [5] 8.85% | [6] -6%
